Data: PubChem BioAssay (NCATS)
Results filed as inconclusive are left out. The source made the active and inactive calls. Unless noted, the call rests on the fitted dose curve. Numbered stars: 1 amine (or outer) side, 2 acyl side, 3 side chain; on linkers, the order of the positions; unused ones are H or OH. Starred links: 1 amine or outer side, 2 acyl side, 3 side chain; linkers in the order of their positions; H or OH if unused. Positions of bridges follow the written chain, without caps; N, C: chain ends. Bridge positions count the residues as written; N and C are the ends. Non-standard residues stand in square brackets, D forms with d. Square brackets hold non-standard residues; d marks the D form. Residues, ends and D or L forms follow the SMILES beside them. Peptide text beside a SMILES is read from it. I, II: the chains in the order shown. ξ: configuration not given here. *: point of attachment. Actinocin(9to1) = Cc1c2oc3c(C)ccc(C(=O)[*:1])c3nc-2c(C(=O)[*:2])c(N)c1=O; ΔAla(3-NHCONH2) = NC(=O)NC=C(N)C(=O)O; X1 = NC1=NCCC(C(N[*:1])C(=O)[*:2])N1; NMeV = CN[C@H](C(=O)O)C(C)C; ξβ3hOrn = NCCCC(N)CC(=O)*; Dap = NC[CH](N)C(=O)O; Sar = CNCC(=O)O

Assays:
[1] = qHTS for Inhibitors of the Functional Ribonucleoprotein Complex (vRNP) of Lassa (LASV) Arenavirus: Viability assay - alamar blue signal for LASV Primary Screen (AID 1347083; calls by dose curve; tested in HEK293 reporter line; further: nearly all actives have a fitted effect of over 80% in size)
[2] = qHTS for Inhibitors of the Functional Ribonucleoprotein Complex (vRNP) of Lymphocytic Choriomeningitis Arenaviruses (LCMV): Viability assay - alamar blue signal for LCMV Primary Screen (AID 1347085; calls by dose curve; tested in HEK293 reporter line; further: nearly all actives have a fitted effect of over 80% in size)
[3] = biological target: Nucleoprotein (Lymphocytic choriomeningitis virus (strain Armstrong)) (UniProt P09992); assay: qHTS for Inhibitors of the Functional Ribonucleoprotein Complex (vRNP) of Lymphocytic Choriomeningitis Arenaviruses (LCMV): LCMV Primary Screen - GLuc reporter signal (AID 1347086); further: nearly all actives have a fitted effect of over 70% in size
Nucleoprotein (Lymphocytic choriomeningitis virus (strain Armstrong)), sequence (P09992 whole entry, looked up): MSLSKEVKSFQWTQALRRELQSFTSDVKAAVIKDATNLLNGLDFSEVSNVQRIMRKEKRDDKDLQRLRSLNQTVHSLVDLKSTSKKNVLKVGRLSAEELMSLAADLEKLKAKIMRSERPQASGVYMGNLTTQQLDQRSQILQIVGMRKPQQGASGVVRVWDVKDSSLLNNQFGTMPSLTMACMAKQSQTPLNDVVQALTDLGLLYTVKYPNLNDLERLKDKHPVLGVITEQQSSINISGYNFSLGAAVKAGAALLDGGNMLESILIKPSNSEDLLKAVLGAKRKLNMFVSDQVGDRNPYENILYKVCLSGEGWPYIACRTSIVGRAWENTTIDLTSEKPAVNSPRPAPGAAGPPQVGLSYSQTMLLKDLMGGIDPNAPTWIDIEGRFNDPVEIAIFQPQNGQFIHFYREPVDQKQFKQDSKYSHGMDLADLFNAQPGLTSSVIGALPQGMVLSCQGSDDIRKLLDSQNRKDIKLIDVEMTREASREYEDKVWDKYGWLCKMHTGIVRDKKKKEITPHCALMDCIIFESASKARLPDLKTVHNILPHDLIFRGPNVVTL
Further: series mostly up to about 57 µM.
On the % scale 0 is the no-effect control and ±100 the full control effect.

NCCCC(N)CC(=O)NCC1NC(=O)C(CO)NC(=O)C(N)CNC(=O)C(C2CCN=C(N)N2)NC(=O)C(=CNC(N)=O)NC1=O (stereo not drawn) (H-[Dap]S[Dap](ξβ3hOrn)[ΔAla(3-NHCONH2)][X1]; lactam 1-C; configuration not given here)
inactive: activity change, negative = reduced viability [1] -7.39% [at 0.757 µM] | activity change, negative = lower viability [2] -4.22% [at 0.757 µM] | activity change, negative = inhibition [3] -2.08% [at 0.757 µM]

O=P(O)(O)C(O)(Cc1cccnc1)P(=O)(O)O
inactive: Potency [1] | Potency [2] | Potency [3]

CCOc1ccccc1OCCN[C@H](C)Cc1ccc(OC)c(S(N)(=O)=O)c1
inactive: Potency [1] | Potency [2] | Potency [3]

Cc1c(O)cccc1C(=O)N[C@@H](CSc1ccccc1)[C@H](O)CN1C[C@H]2CCCC[C@H]2C[C@H]1C(=O)NC(C)(C)C
inactive: Potency [1] | Potency [2] | Potency [3]

C=C[C@H]1CN2CC[C@H]1C[C@@H]2[C@@H](O)c1ccnc2ccc(OC)cc12
inactive: Potency [1] | Potency [2] | Potency [3]

CO[C@H]1C=CO[C@@]2(C)Oc3c(C)c(O)c4c(O)c(c(/C=N/N5CCN(C)CC5)c(O)c4c3C2=O)NC(=O)/C(C)=C\C=C[C@H](C)[C@H](O)[C@@H](C)[C@@H](O)[C@@H](C)[C@H](OC(C)=O)[C@@H]1C
inactive: Potency [1] | Potency [2] | Potency [3]

CC(=O)OCC(CCn1cnc2cnc(N)nc21)COC(C)=O
inactive: Potency [1] | Potency [2] | Potency [3]

CN(C)[C@@H]1C(=O)C(C(N)=O)=C(O)[C@@]2(O)C(=O)C3=C(O)c4c(O)ccc(Cl)c4[C@@H](O)[C@H]3C[C@@H]12
inactive: Potency [1] | Potency [2] | Potency [3]

Cc1c2oc3c(C)ccc(C(=O)N[C@@H]4C(=O)N[C@H](C(C)C)C(=O)N5CCC[C@H]5C(=O)N(C)CC(=O)N(C)[C@@H](C(C)C)C(=O)O[C@@H]4C)c3nc-2c(C(=O)N[C@@H]2C(=O)N[C@H](C(C)C)C(=O)N3CCC[C@H]3C(=O)N(C)CC(=O)N(C)[C@@H](C(C)C)C(=O)O[C@@H]2C)c(N)c1=O (I: T[dV]P[Sar][NMeV] / II: T[dV]P[Sar][NMeV]; ester I:1-I:C, II:1-II:C; linker I:N-II:N via Actinocin(9to1))
inactive: Potency [1] | Potency [2] | Potency [3]

CC(C)OC(=O)C(C)(C)Oc1ccc(C(=O)c2ccc(Cl)cc2)cc1
inactive: Potency [1] | Potency [2] | Potency [3]

C=C(c1ccc(C(=O)O)cc1)c1cc2c(cc1C)C(C)(C)CCC2(C)C
inactive: Potency [1] | Potency [2] | Potency [3]

COC(=O)CCc1ccc(OCC(O)CNC(C)C)cc1 (stereo not given)
inactive: Potency [1] | Potency [2] | Potency [3]

NNc1nncc2ccccc12
inactive: Potency [1] | Potency [2] | Potency [3]

CC[C@@H]([C@H](C)O)n1ncn(-c2ccc(N3CCN(c4ccc(OC[C@@H]5CO[C@@](Cn6cncn6)(c6ccc(F)cc6F)C5)cc4)CC3)cc2)c1=O
inactive: Potency [1] | Potency [2] | Potency [3]

Cn1cnc2c(F)c(Nc3ccc(Br)cc3Cl)c(C(=O)NOCCO)cc21
inactive: Potency [1] | Potency [2] | Potency [3]

Cn1c(=O)c2c(ncn2CC(O)CO)n(C)c1=O (stereo not given)
inactive: Potency [1] | Potency [2] | Potency [3]

CCOC(=O)[C@H](CCc1ccccc1)N[C@@H](C)C(=O)N1[C@H](C(=O)O)C[C@@H]2CCC[C@@H]21
inactive: Potency [1] | Potency [2] | Potency [3]

CN(CCOc1ccc(CC2SC(=O)NC2=O)cc1)c1ccccn1 (stereo not given)
inactive: Potency [1] | Potency [2] | Potency [3]

O=c1c(O)c(-c2ccc(O)c(O)c2)oc2cc(O)cc(O)c12
inactive: Potency [1] | Potency [2] | Potency [3]

Cc1onc(-c2ccccc2Cl)c1C(=O)N[C@@H]1C(=O)N2[C@@H]1SC(C)(C)[C@@H]2C(=O)O
inactive: Potency [1] | Potency [2] | Potency [3]

CCN(C)C(=O)Oc1cccc([C@H](C)N(C)C)c1
inactive: Potency [1] | Potency [2] | Potency [3]

C[n+]1ccccc1/C=N/O
inactive: Potency [1] | Potency [2] | Potency [3]

COc1nc(N)nc2c1ncn2[C@@H]1O[C@H](CO)[C@@H](O)[C@@H]1O
inactive: Potency [1] | Potency [2] | Potency [3]

CC[C@@H](CO)NCCN[C@@H](CC)CO
inactive: Potency [1] | Potency [2] | Potency [3]

CCn1cc(C(=O)O)c(=O)c2ccc(C)nc21
inactive: Potency [1] | Potency [2] | Potency [3]

CCn1cc(C(=O)O)c(=O)c2cc(F)c(N3CCNCC3)cc21
inactive: Potency [1] | Potency [2] | Potency [3]

CNCC[C@@H](Oc1ccccc1C)c1ccccc1
inactive: Potency [1] | Potency [2] | Potency [3]

CC(c1cc2ccccc2s1)N(O)C(N)=O (stereo not given)
inactive: Potency [1] | Potency [2] | Potency [3]

CN(C)CCC=C1c2ccccc2CCc2ccccc21
inactive: Potency [1] | Potency [2] | Potency [3]

CCCN1C[C@H](CSC)C[C@@H]2c3cccc4[nH]cc(c34)C[C@H]21
inactive: Potency [1] | Potency [2] | Potency [3]

Cc1ccc(C(=O)c2cc(O)c(O)c([N+](=O)[O-])c2)cc1
inactive: Potency [1] | Potency [2] | Potency [3]

CC1Cc2ccccc2N1NC(=O)c1ccc(Cl)c(S(N)(=O)=O)c1 (stereo not given)
inactive: Potency [1] | Potency [2] | Potency [3]

COc1cc2nc(N3CCN(C(=O)c4ccco4)CC3)nc(N)c2cc1OC
inactive: Potency [1] | Potency [2] | Potency [3]

C[C@](N)(Cc1ccc(O)c(O)c1)C(=O)O
inactive: Potency [1] | Potency [2] | Potency [3]

CN1CCc2cccc3c2[C@H]1Cc1ccc(O)c(O)c1-3
inactive: Potency [1] | Potency [2] | Potency [3]
